Assay results published in the supplement of paper PMC6555819.

System: RXRa DBDmut IVT, anti-RXR (DBD mutation: RXRa K156A/R161A, NR concentration 90 nM)
Assay: PBM binding z-score (relative to random genomic background probes); higher = stronger binding; sequences stand for … in GC…GCGATTGACAGCGTAGAATGAAGG
In short: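 The probes on custom Agilent 4×180K protein-binding microarrays were double-stranded, with 34-nt variable regions bearing direct-repeat seeds, single-nucleotide variants, half-site ablations and random human genomic background sequences. Incubation lasted 1 h with ligand-free nuclear receptor dimers in PBS pH 7.4, 2% milk, 0.02% Triton X-100, 1 mM DTT, 0.2 mg/mL BSA and 0.4 mg/ml salmon testes DNA. Antibodies against each partner (one per run) detected bound dimers, and fluorescence scans were regression-normalized. Binding z-scores take the random background probes as reference.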

Row | Sequence | PBM binding z-score
1 | CGTTCAAGGTCAAGGTCAGTGAAAGAGACTCGAA | 3.86
2 | ACTAGTTGGTCAGCCGAGGTCACACACAATTCGG | 0.998
3 | AGTCAAAGTTCACTAGATAACGTAAGATTCAGCT | 3.76
4 | ACTCGGAGAACAAAGGTCAGAGCTACGCCAGTGA | 0.505
5 | CCTAGGTGGTCAGGAGGTCACACACCGGATATGA | 0.00245
6 | CCTTAAGGGTCACTGACAGGTTATAGCATTTGGA | 3.42
7 | TCGAGTAGGTTACCAATGGGGCATTCCGCTTTCT | 0.173
8 | TCTTGTAGATCAACGGTTAAGAAAGCCGAAGCCT | 0.721
9 | CCGACTGGGGCAGAAAGGTTACCATACCATCCGG | -0.648
10 | GCTAGCAGGCCATTTGGGTTACTCAATGACGGGC | -0.102
11 | AGTCAAAGTTCATCTAGGGAACGTAAGATATGCT | 4.67
12 | CAAACTAGGTCACCGGATGGTCAAAGTCCGCATG | 1.74
13 | CCTCGGAGGCCAGAAGGTCAGAGCTGTCCGCTTT | -0.11
14 | CTCGAAAGGTCGGTTGAGGTGAGTGTACGGATAA | 0.363
15 | TAGCCTAGGTCATGGTCCAGTATACCACGCGAAC | 0.681
16 | CCTGCTAGGTCAATGGTCAGCTACAGCAGCTCGC | 1.74
17 | TCGAGTACGTTAGGGGCATTCAGAATGGCGTCGA | 3.64
18 | TAGCCTAGGACATTGGGCCAGTATAGTACGCATC | -0.671
19 | CCTTACGGGTCACAAGGTTATAGCACGACGAGCG | 1.18
20 | GTAACGAGGGCAAGTTGATAGCAGAGTTTGATGG | 2.07
21 | ACGTACGGGTCAACGAGGTTATAGCACGCGTATA | 2.07
22 | TCAAACAGGTGAAGGTAACTCAGGTACGCAGTCG | 1.43
